PubChem BioAssay (NCI)
This is part of a sample that, as a whole, favours compounds with a hit. Of some 83,000 tested, about 20% had one in any assay.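 For each line, cells grew in 96-well plates with the test compound present at a single concentration for 48 hours.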 Calls of active or inactive are those of the source. How the source made its calls: active means growth percent below 10; inactive means the rest.

Columns and labels:
Assay in all cases: NCI-60 one-dose screen, 48 h (100 = growth as untreated, 0 = no growth, -100 = all killed)
Details in all cases: 10 µM
NCI-H23 lung = tested on: NCI-H23 lung
NCI-H226 lung = tested on: NCI-H226 lung
HOP-62 NSCLC = tested on: HOP-62 NSCLC
NCI-H460 lung = tested on: NCI-H460 lung
HOP-92 NSCLC = tested on: HOP-92 NSCLC
NCI-H522 lung = tested on: NCI-H522 lung
A549/ATCC NSCLC = tested on: A549/ATCC NSCLC
786-0 renal = tested on: 786-0 renal
COLO 205 colon = tested on: COLO 205 colon
DU-145 prostate = tested on: DU-145 prostate
K-562 leukemia = tested on: K-562 leukemia
MALME-3M melanoma = tested on: MALME-3M melanoma
MDA-MB-231 breast = tested on: MDA-MB-231 breast
RXF 393 renal = tested on: RXF 393 renal
SF-268 CNS = tested on: SF-268 CNS
SF-295 CNS = tested on: SF-295 CNS
SF-539 CNS = tested on: SF-539 CNS
UACC-257 melanoma = tested on: UACC-257 melanoma
M14 melanoma = tested on: M14 melanoma

Measured: growth

Cc1c[nH]c(=O)n(Cc2nnc(CCC(=O)c3nc4ccccc4[nH]3)o2)c1=O
inactive: NCI-H23 lung 36.9% | NCI-H226 lung 31.7% | HOP-62 NSCLC 17.7% | HOP-92 NSCLC 53.2% | NCI-H522 lung 12.7% | A549/ATCC NSCLC 21.1% | 786-0 renal 28.7% | K-562 leukemia 10.4% | MALME-3M melanoma 47.8% | MDA-MB-231 breast 26.1% | SF-268 CNS 36.6% | SF-295 CNS 21.5% | UACC-257 melanoma 81.4%
active: NCI-H460 lung 9.27% | COLO 205 colon -32.7% | DU-145 prostate -35.3% | RXF 393 renal -7.83% | SF-539 CNS -15.2% | M14 melanoma -16.7%

O=[N+]([O-])c1cc(Cl)cc(Cl)c1O
inactive: NCI-H23 lung 97.7% | NCI-H226 lung 101% | HOP-62 NSCLC 91.5% | NCI-H460 lung 105% | HOP-92 NSCLC 105% | NCI-H522 lung 82.3% | A549/ATCC NSCLC 97.4% | 786-0 renal 99.9% | COLO 205 colon 108% | DU-145 prostate 105% | K-562 leukemia 109% | MALME-3M melanoma 97.1% | MDA-MB-231 breast 110% | RXF 393 renal 104% | SF-268 CNS 100% | SF-295 CNS 97.3% | SF-539 CNS 89.7% | UACC-257 melanoma 104%

CS(=O)(=O)c1nccc(-c2c(-c3cccc(OCc4ccccc4)c3)nc3sccn23)n1
inactive: NCI-H23 lung 53.6% | NCI-H226 lung 50.8% | HOP-62 NSCLC 92.9% | NCI-H460 lung 103% | HOP-92 NSCLC 51.8% | A549/ATCC NSCLC 106% | 786-0 renal 86.3% | COLO 205 colon 88.4% | K-562 leukemia 47.1% | MALME-3M melanoma 58.7% | MDA-MB-231 breast 61.4% | RXF 393 renal 90.7% | SF-268 CNS 97% | SF-295 CNS 101% | SF-539 CNS 90% | UACC-257 melanoma 27.8%
active: NCI-H522 lung 5.91% | DU-145 prostate -59.6%

COc1cc2cc(Oc3ccc(NC(=O)Nc4ccc(Cl)c(Cl)c4)cc3)c(C)nc2cc1OC
inactive: HOP-62 NSCLC 55.2% | 786-0 renal 20.3% | DU-145 prostate 24.8% | K-562 leukemia 12.7% | MALME-3M melanoma 14.9% | MDA-MB-231 breast 47.8% | RXF 393 renal 22.3% | SF-268 CNS 43.7% | SF-539 CNS 38.5% | M14 melanoma 25.8%
active: NCI-H23 lung 8.26% | NCI-H226 lung 7.74% | NCI-H460 lung 3.68% | HOP-92 NSCLC -9.31% | NCI-H522 lung -13.7% | A549/ATCC NSCLC 4.35% | COLO 205 colon 4.03% | SF-295 CNS 0.689% | UACC-257 melanoma 1.38%

CN(C)CCOc1cccc(NC2=C(Cl)C(=O)C(Nc3cccc(OCCN(C)C)c3)=C(Cl)C2=O)c1
active: NCI-H23 lung -59.5% | NCI-H226 lung -74.6% | HOP-62 NSCLC -82.9% | HOP-92 NSCLC -70.1% | NCI-H522 lung -91.3% | 786-0 renal -86.4% | COLO 205 colon -82.9% | DU-145 prostate -100% | K-562 leukemia -30.7% | MALME-3M melanoma -74.8% | MDA-MB-231 breast -75.2% | RXF 393 renal -76.5% | SF-268 CNS -50% | SF-539 CNS -86.4% | UACC-257 melanoma -97.3% | M14 melanoma -74%
inactive: NCI-H460 lung 55.4% | A549/ATCC NSCLC 57.9% | SF-295 CNS 66.5%

CCN(CC)CCOc1cccc2c1C(=O)c1ccccc1C2=O
inactive: NCI-H23 lung 88.2% | NCI-H226 lung 93.8% | HOP-62 NSCLC 82.5% | NCI-H460 lung 101% | HOP-92 NSCLC 71.2% | NCI-H522 lung 84.3% | A549/ATCC NSCLC 90.6% | 786-0 renal 93.1% | COLO 205 colon 68.6% | DU-145 prostate 100% | K-562 leukemia 93.8% | MALME-3M melanoma 115% | MDA-MB-231 breast 85.7% | RXF 393 renal 79.9% | SF-268 CNS 94.2% | SF-295 CNS 96.8% | SF-539 CNS 99.7% | UACC-257 melanoma 94.4%

CCOC(=O)C1=CSC2=NC3=C(CCC/C3=C\c3cc(OC)c(OC)c(OC)c3)C(c3cc(OC)c(OC)c(OC)c3)N12 (centres undefined)
active: DU-145 prostate 8.85%
inactive: NCI-H23 lung 52.3% | NCI-H226 lung 67.5% | HOP-62 NSCLC 74.5% | NCI-H460 lung 23.3% | HOP-92 NSCLC 84.8% | NCI-H522 lung 95.4% | A549/ATCC NSCLC 65.1% | 786-0 renal 91.3% | COLO 205 colon 52.7% | K-562 leukemia 38.7% | MALME-3M melanoma 74.6% | MDA-MB-231 breast 74.2% | RXF 393 renal 32.7% | SF-268 CNS 33.3% | SF-295 CNS 55.8% | SF-539 CNS 49.9% | UACC-257 melanoma 58.1% | M14 melanoma 16.9%

CCN(CC)CCOc1ccc2c(c1O)C(=O)c1ccccc1C2=O
inactive: NCI-H23 lung 82.4% | NCI-H226 lung 86.2% | HOP-62 NSCLC 73.3% | NCI-H460 lung 84.5% | HOP-92 NSCLC 75.3% | NCI-H522 lung 82.6% | A549/ATCC NSCLC 78.6% | 786-0 renal 80.1% | COLO 205 colon 46.6% | DU-145 prostate 95.4% | K-562 leukemia 71.6% | MALME-3M melanoma 109% | MDA-MB-231 breast 82.8% | RXF 393 renal 77.7% | SF-268 CNS 90.1% | SF-295 CNS 91.5% | SF-539 CNS 91.9% | UACC-257 melanoma 94.7% | M14 melanoma 92%
